Test results published in PubChem BioAssay AID2316 (Broad Institute, 2010).
Out of some 29,000 compounds screened, fewer than 10 were called active. No rule for the calls is given here. The list is a sample of the results.

assay: activators reversing PD-1 mediated T-cell inhibition, primary screen, luminescence, primary human CD4 T cells, PD-L1 beads (AID 2316); settings: CellTiter-Glo 96 h, stronger effect = higher value;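 also: 0% = median vehicle wells and 100% = positive control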

SMILES | activation
C[C@@H]1CCCCO[C@@H](CN(C)C(=O)CCCN(C)C)[C@@H](C)CN([C@H](C)CO)C(=O)c2cc(NC(=O)Nc3ccc(F)cc3)ccc2O1 | 0.492% (inactive)
C[C@@H]1CCCCO[C@@H](CN(C)S(=O)(=O)c2cccs2)[C@@H](C)CN([C@H](C)CO)C(=O)c2cc(NC(=O)Nc3ccc4c(c3)OCO4)ccc2O1 | -0.659% (inactive)
C[C@H](CO)N1C[C@H](C)[C@@H](CN(C)Cc2ccccc2)Oc2c(NC(=O)C3CCOCC3)cccc2C1=O | -1.74% (inactive)
COC(=O)c1scc(S(=O)(=O)C(C)(C)C)c1-n1cccc1 | -0.136% (inactive)
COc1cc(/C=C/C(=O)O[C@@H]2O[C@H](CO[C@@H]3O[C@H](CO)[C@@H](O)[C@H](O)[C@H]3O)[C@@H](O)[C@H](O)[C@H]2OC(=O)/C=C/c2cc(OC)c(O)c(OC)c2)cc(OC)c1O | -0.424% (inactive)
O=C(CCCN1C(=O)c2ccccc2C1=O)Nc1cccc2c1CCCC2 | 1.14% (inactive)
CCC1(C)C(=O)C=C2C(=COC(C)=C2C)C1O (centres undefined) | 0.686% (inactive)
CCCOc1ccc(C(=O)C2C(=O)C(=O)N(c3nc(C)c(C(=O)OC)s3)C2c2ccco2)cc1 (centres undefined) | 1.4% (inactive)
Cc1ccc(S(=O)(=O)Nc2cccc3c2O[C@@H](CN(C)CC2CCCCC2)[C@H](C)CN([C@@H](C)CO)C3=O)cc1 | 3.09% (inactive)
C[C@H]1CN([C@@H](C)CO)C(=O)Cc2cc(NC(=O)Nc3ccc(F)cc3)ccc2O[C@@H]1CN(C)C(=O)NC1CCCCC1 | 0.349% (inactive)
COc1ccc(S(=O)(=O)NCc2ccccn2)cc1I | 1.57% (inactive)
C[C@H](CO)N1C[C@H](C)[C@@H](CN(C)Cc2ccccc2)Oc2ccc(NC(=O)CCCN(C)C)cc2C1=O | 1.04% (inactive)
Cc1noc(C)c1NC(=O)Nc1ccc2c(c1)C(=O)N([C@H](C)CO)C[C@H](C)[C@@H](CN(C)C(=O)Nc1ccccc1)O2 | 1.04% (inactive)
C[C@H](CO)N1C[C@H](C)[C@H](CN(C)Cc2ccc3c(c2)OCO3)Oc2c(cccc2N(C)C)C1=O | 0.478% (inactive)
C[C@H]1CN([C@@H](C)CO)C(=O)c2cccc(NC(=O)CCCCCC(=O)Nc3ccccc3N)c2O[C@@H]1CN(C)CC1CCCCC1 | 0.769% (inactive)
CS(=O)(=O)N(CC(=O)NC1CC1)c1ccc(Cl)c(C(F)(F)F)c1 | -0.255% (inactive)
CCOC(=O)c1cnn2c(C(F)(F)F)cc(C)nc12 | 0.193% (inactive)
COC(=O)c1ccccc1NC(=O)C(C)Oc1ccccc1F (centres undefined) | 2.99% (inactive)
COc1ccc(N2C(=O)CC(SCC(=O)Nc3ccccc3F)C2=O)cc1 (centres undefined) | 1.75% (inactive)
COc1ccc(C)cc1S(=O)(=O)N(C)CC(=O)Nc1ccc(Br)cc1F | 1.42% (inactive)
Cc1ccc(S(=O)(=O)Nc2ccc3c(c2)C(=O)N([C@H](C)CO)C[C@H](C)[C@@H](CN(C)C(=O)Nc2ccc4c(c2)OCO4)OCCCC[C@@H](C)O3)cc1 | 0.503% (inactive)
CCCCn1c(O)c(C#N)c(C)cc1=O | 1.29% (inactive)
Cc1ccc(-c2csc3ncn(CC(=O)Nc4ccc(F)c(Cl)c4)c(=O)c23)cc1C | -0.0295% (inactive)

SMILES | activation
COc1ccc(NC(=O)N(C)C[C@@H]2OCCCC[C@@H](C)Oc3ccc(N(C)C)cc3C(=O)N([C@H](C)CO)C[C@@H]2C)cc1 | 0.076% (inactive)
O=S(=O)(c1ccc(Cl)cc1)c1nc(-c2ccccc2F)oc1NCCN1CCOCC1 | -0.673% (inactive)
NC(=O)c1c(NC(=O)c2cnn3c(C(F)F)cc(-c4ccccc4)nc23)sc2c1CCCC2 | -5.98% (inactive)
C[C@@H]1CN([C@H](C)CO)C(=O)c2cc(NC(=O)Cc3cn(C)c4ccccc34)ccc2O[C@H]1CN(C)S(C)(=O)=O | -1.87% (inactive)
Cc1ccc(S(=O)(=O)Nc2cccc3c2O[C@@H](CN(C)C(=O)Nc2ccccc2)[C@H](C)CN([C@@H](C)CO)C3=O)cc1 | 2.15% (inactive)
COc1ccc(S(=O)(=O)N(C)C[C@H]2Oc3ccc(NS(=O)(=O)c4c(C)noc4C)cc3CC(=O)N([C@@H](C)CO)C[C@H]2C)cc1 | -0.136% (inactive)
COc1ccc(NC(=O)CSc2nc(-c3cccs3)cc(-c3ccsc3)c2C#N)cc1OC | -6.31% (inactive)
O=C(CCc1nc(-c2ccccc2Cl)no1)Nc1ccc(Cl)c(Cl)c1 | 1.17% (inactive)
C=CCSc1nc(N)cc(=O)[nH]1 | 0.998% (inactive)
C[C@@H]1CN([C@H](C)CO)C(=O)Cc2cc(NS(=O)(=O)c3ccc(Cl)cc3)ccc2O[C@H]1CN(C)S(=O)(=O)c1cccs1 | -2.73% (inactive)
O=C(c1ccc(Cl)cc1)n1c(=O)oc2cc(Cl)ccc21 | -0.599% (inactive)
Cc1ccccc1NC(=O)CSc1nnc(-c2ccc([N+](=O)[O-])cc2)n1C | 0.454% (inactive)
C[C@H]1CN([C@@H](C)CO)C(=O)c2cc(NS(=O)(=O)c3ccc(Cl)cc3)ccc2O[C@H]1CN(C)Cc1ccc(Oc2ccccc2)cc1 | 0.482% (inactive)
O=C1Cc2ccc(F)cc2CC1C1=Cc2ccc(F)cc2CC1 (centres undefined) | -8.11% (inactive)
Cc1ccc([N+](=O)[O-])cc1N(CC(=O)Nc1ccc(Cl)c(C(F)(F)F)c1)S(C)(=O)=O | 3.56% (inactive)
N/C(CSc1nc2ccccc2s1)=N\O | -0.165% (inactive)
C[C@@H]1CN([C@H](C)CO)C(=O)Cc2cc(NC(=O)NC3CCCCC3)ccc2O[C@H]1CN(C)S(C)(=O)=O | 2.26% (inactive)
CC(C)(C)c1cn2c3ccccc3nc2n1CCN1CCOCC1 | -2.35% (inactive)
O=C(c1ccco1)N1CCN(CCOc2ccccc2)CC1 | 4.48% (inactive)
COc1ccc(S(=O)(=O)Nc2ccc3c(c2)CC(=O)N([C@H](C)CO)C[C@@H](C)[C@@H](CN(C)C(=O)Nc2cccc4ccccc24)O3)cc1 | 0.476% (inactive)
C[C@@H]1CCCCO[C@@H](CN(C)S(=O)(=O)c2cn(C)cn2)[C@@H](C)CN([C@H](C)CO)C(=O)c2cc(NC(=O)c3ccncc3)ccc2O1 | 3.7% (inactive)
C[C@@H]1CCCCO[C@H](CN(C)S(=O)(=O)c2cccs2)[C@@H](C)CN([C@H](C)CO)C(=O)c2cc(NC(=O)Nc3ccccc3)ccc2O1 | -1.94% (inactive)
COc1ccc(NC(=O)Nc2ccc3c(c2)CC(=O)N([C@@H](C)CO)C[C@H](C)[C@@H](CN(C)Cc2ccc4c(c2)OCO4)O3)cc1 | 0.816% (inactive)

SMILES | activation
COc1ccc(S(=O)(=O)Nc2ccc3c(c2)C(=O)N([C@H](C)CO)C[C@H](C)[C@@H](CN(C)S(C)(=O)=O)OCCCC[C@@H](C)O3)cc1 | 0.638% (inactive)
C[C@@H]1CN([C@@H](C)CO)C(=O)c2cc(NC(=O)Nc3ccccc3)ccc2O[C@@H]1CN(C)Cc1ccccc1 | 1.95% (inactive)
C[C@@H]1CN([C@H](C)CO)C(=O)c2cc(NS(=O)(=O)c3ccccc3)ccc2O[C@H]1CN(C)C(=O)Nc1ccc2c(c1)OCO2 | 1.11% (inactive)
COc1ccc(N(Cc2cc3ccccc3[nH]c2=O)C(=O)c2cccc(OC)c2)cc1 | 1.92% (inactive)
C[C@H]1CN([C@@H](C)CO)C(=O)c2cccc(NC(=O)c3cnccn3)c2O[C@@H]1CN(C)Cc1ccc(Oc2ccccc2)cc1 | -2.26% (inactive)
Cc1ccc(C23CC4CC(CC(CN)(C4)C2)C3)cc1C | -7.62% (inactive)
O=C(Nc1ccccc1)C(=S)Nc1ccccc1 | -0.0947% (inactive)
Cc1noc(C)c1NC(=O)N(C)C[C@@H]1Oc2ccc(NC(=O)Nc3ccc(F)cc3)cc2C(=O)N([C@H](C)CO)C[C@@H]1C | -0.0779% (inactive)
CN1CCN(S(=O)(=O)c2ccc(NC(=O)C3CC=CCC3C(=O)O)cc2)CC1 (centres undefined) | 1.99% (inactive)
Cc1cc(C)c(NC(=O)CSc2nnc(-c3ccccc3)n2-c2ccc(F)cc2)c(C)c1 | 1.56% (inactive)
COc1ccc(NC(=O)c2ccc(OCC(=O)Nc3ccccc3F)cc2)cc1Cl | 0.553% (inactive)
COc1ccc(NC(=O)N(C)C[C@@H]2Oc3ccc(NC(=O)Nc4ccccc4)cc3CC(=O)N([C@H](C)CO)C[C@@H]2C)cc1 | -0.196% (inactive)
CCOC(=O)CCSc1nnc2c3ccccc3n(C)c2n1 | -0.845% (inactive)
Cc1noc(C)c1NC(=O)Nc1ccc2c(c1)C(=O)N([C@H](C)CO)C[C@@H](C)[C@@H](CN(C)C(=O)NC(C)C)O2 | 0.338% (inactive)
O=C(CSc1nnc(-c2ccccc2)n1-c1ccc(Cl)cc1)Nc1ccc(Cl)cc1 | -11.8% (inactive)
CCc1cc(C)cc(OCC(O)Cn2cnc3ccccc32)c1 (centres undefined) | -5.01% (inactive)
CN1CCN(C(=O)CCc2nc(-c3ccc(Cl)cc3)no2)CC1 | -0.127% (inactive)
O=C(CSc1nnc2ccc3ccccc3n12)Nc1ccc2c(c1)OCCO2 | 0.368% (inactive)
c1ccc(Nc2ncnc3sc(-c4ccccc4)cc23)cc1 | -0.968% (inactive)
CCCC(=O)Nc1ncnc2c1ncn2[C@@H]1O[C@@H]2OP(=O)(O)OC[C@H]2[C@H]1OC(=O)CCC | 4.46% (inactive)
CCOc1ccc2nc(Nc3nc(C)c(Cc4ccc(C)cc4)c(=O)[nH]3)nc(C)c2c1 | -0.875% (inactive)
COc1ccc(C(=O)CSc2nnc(-c3cccc(C)c3)n2-c2ccccc2)cc1 | 1.1% (inactive)
Cc1ccc(S(=O)(=O)N(C)C[C@@H]2Oc3c(NC(=O)C4CC4)cccc3C(=O)N([C@H](C)CO)C[C@H]2C)cc1 | 1.35% (inactive)
